According to publication PMC5540273 (PLoS ONE, 2017):

Experiments:
Conditions in all cases: concentration: 1 μM, replicates: in singlicate; n = 1
PRKCE = system: PRKCE
PRKCH = system: PRKCH
PRKCI = system: PRKCI
PRKCQ = system: PRKCQ
PRKD1 = system: PRKD1
PRKD2 = system: PRKD2
PRKD3 = system: PRKD3
PRKG1 = system: PRKG1
PRKG2 = system: PRKG2
PRKR = system: T1, PRKR
T1 construct: gene EIF2AK2

PRKX = system: PRKX
PRP4 = system: PRP4
PYK2 = system: T2, PYK2
T2 construct: gene PTK2B

QSK = system: QSK
RAF1 = system: RAF1
RET = system: RET
RIOK1 = system: RIOK1
RIOK2 = system: RIOK2
RIOK3 = system: RIOK3
RIPK1 = system: RIPK1
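Further: KINOMEscan kinase panel screen.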

Row | Structure (SMILES) | %Inh (PRKCE) [%] | %Inh (PRKCH) [%] | %Inh (PRKCI) [%] | %Inh (PRKCQ) [%] | %Inh (PRKD1) [%] | %Inh (PRKD2) [%] | %Inh (PRKD3) [%] | %Inh (PRKG1) [%] | %Inh (PRKG2) [%] | %Inh (PRKR) [%] | %Inh (PRKX) [%] | %Inh (PRP4) [%] | %Inh (PYK2) [%] | %Inh (QSK) [%] | %Inh (RAF1) [%] | %Inh (RET) [%] | %Inh (RIOK1) [%] | %Inh (RIOK2) [%] | %Inh (RIOK3) [%] | %Inh (RIPK1) [%]
1 | CCn1c(-c2nonc2N)nc2ccccc21 [SB-693162/GW549034] | 44 | 17 | 31 | 16 | 0 | 3 | 0 | 0 | 67 | 0 | 24 | 0 | 0 | 0 | 0 | 22 | 0 | 14 | 0 | 0
2 | COc1cc(Nc2ccnc3ccc(C(F)(F)F)cc23)cc(OC)c1OC [GW577382] | 19 | 13 | 48 | 4 | 6 | 6 | 0 | 3 | 6 | 0 | 15 | 27 | 0 | 22 | 20 | 9 | 11 | 15 | 0 | 15
3 | Nc1n[nH]c2ncc(-c3ccccc3)cc12 [SB-517081] | 16 | 72 | 21 | 3 | 4 | 0 | 0 | 0 | 0 | 0 | 0 | 24 | 0 | 1 | 0 | 12 | 6 | 0 | 4 | 0
4 | COc1ccc(CNC(=O)NC2CCN(c3ccnc(Nc4ccc(F)cc4)n3)C2)cc1 (centres unmarked) [GSK1379706] | 27 | 12 | 0 | 15 | 0 | 14 | 15 | 0 | 20 | 15 | 18 | 47 | 1 | 0 | 6 | 21 | 8 | 0 | 0 | 0
5 | COc1cc2nccc(Nc3ccc(OCc4ccc(NC(C)=O)cc4)cc3)c2cc1OC.Cl [GW440135] | 10 | 14 | 0 | 0 | 0 | 11 | 2 | 10 | 0 | 0 | 7 | 50 | 26 | 15 | 18 | 11 | 0 | 0 | 0 | 0
6 | CN1C(=O)C(Nc2ccccc2)=C(c2ccccc2)C1=O [SB-300079] | 16 | 0 | 0 | 0 | 0 | 0 | 0 | 18 | 0 | 76 | 0 | 2 | 6 | 0 | 44 | 0 | 13 | 0 | 0 | 0
7 | O=C(Nc1n[nH]c2nc(-c3ccccc3)c(Cl)cc12)C1CC1 [SB-734909] | 10 | 0 | 0 | 0 | 0 | 35 | 5 | 6 | 20 | 0 | 0 | 0 | 0 | 38 | 30 | 0 | 7 | 41 | 7 | 55
8 | COc1cc2nccc(Nc3cccc(Oc4ccccc4)c3)c2cc1OC.Cl [GW284543] | 0 | 0 | 18 | 1 | 0 | 0 | 31 | 3 | 0 | 0 | 22 | 19 | 0 | 5 | 5 | 25 | 21 | 0 | 4 | 0
9 | Cc1c(Cn2c(C)nn3c(=O)cc(N4CCO[C@H](C)C4)nc23)cccc1C(F)(F)F [GSK2373690] | 0 | 35 | 26 | 17 | 0 | 0 | 0 | 15 | 0 | 0 | 29 | 26 | 1 | 14 | 19 | 6 | 15 | 17 | 27 | 1
10 | Nc1nc(N)c2nc(-c3ccccc3)[nH]c2n1 [SKF-12778] | 4 | 0 | 36 | 40 | 40 | 9 | 0 | 12 | 0 | 0 | 7 | 0 | 0 | 10 | 11 | 25 | 20 | 37 | 8 | 18
11 | FC(F)(F)c1ccc(-c2ncn(CCCN3CCOCC3)c2-c2ccncc2)cc1 [SB-217780] | 35 | 0 | 19 | 30 | 0 | 0 | 0 | 29 | 25 | 0 | 14 | 0 | 34 | 0 | 0 | 20 | 47 | 5 | 50 | 0
12 | CCCNC(=O)Nc1ccc(Oc2ncnc3ccn(C)c23)cc1 | 3 | 13 | 0 | 22 | 0 | 0 | 0 | 0 | 0 | 0 | 0 | 8 | 3 | 0 | 2 | 8 | 9 | 10 | 14 | 0
13 | CCC(=O)c1c(-c2ccccc2)c2cc(Cl)ccc2c(=O)n1Cc1cc(S(C)(=O)=O)n(CCC(C)(C)O)n1 | 0 | 3 | 23 | 37 | 1 | 4 | 0 | 0 | 21 | 0 | 30 | 0 | 0 | 8 | 14 | 14 | 8 | 42 | 0 | 20
14 | COc1cc2ncn(-c3cc(OCc4ccc(S(C)(=O)=O)cc4)c(C(N)=O)s3)c2cc1OC [GW869979] | 20 | 0 | 12 | 0 | 0 | 0 | 18 | 0 | 0 | 0 | 0 | 0 | 0 | 27 | 0 | 26 | 0 | 8 | 0 | 18
15 | CCn1c(-c2ccoc2)nc2cnccc21 [SB-733887] | 7 | 0 | 9 | 0 | 2 | 0 | 27 | 0 | 0 | 0 | 0 | 58 | 4 | 0 | 21 | 1 | 28 | 0 | 27 | 0
16 | COc1cc2ncn(-c3cc(OCc4ccncc4)c(C(N)=O)s3)c2cc1OC [GSK336313] | 1 | 0 | 0 | 0 | 47 | 3 | 15 | 0 | 0 | 0 | 7 | 20 | 0 | 0 | 7 | 4 | 31 | 6 | 12 | 46
